# Results reported in PubChem BioAssay (NCI).
# Compounds without any hit were thinned out: in the full panel of roughly 83,000, 20% have a hit.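 Cell lines were cultured in 96-well plates, exposed to a single compound concentration, and assessed for percent growth 48 hours later.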 A number with no mark means an inactive call. Calls of active or inactive are those of the source. Rule for the calls: active = growth percent below 10; inactive = the rest.
# Test system: SW-620 colon
# Experiment: NCI-60 one-dose screen, 48 h (100 = growth as untreated, 0 = no growth, -100 = all killed)
# Conditions: 10 µM unless noted
row,SMILES,growth
1,COc1cccc(CC(C)=C(c2ccc(OCCN(C)C)cc2)c2ccc(OCCN(C)C)cc2)c1,-61.6% (active)
2,N/C(=N\C(N)=N\c1nc2ccccc2s1)c1cccc(Br)c1,102%
3,O=C(Nc1ccc(Cl)c(Cl)c1)NS(=O)(=O)c1cnccc1Oc1ccc(F)cc1,65.3%
4,Cc1ccc(S(=O)(=O)NC(=O)n2cc(-c3ccncc3)c(-c3ccc(Cl)c(O)c3)n2)cc1,131%
5,CCN(CC)CCC(CNc1ccnc2cc(Cl)ccc12)c1ccc(Cl)cc1 (stereo not drawn),-67.8% (active)
6,CCN(CC)CCOc1ccc(Cl)c(C)c1,106%
7,OC(c1cc2cc(Br)ccc2c2cc(Br)ccc12)C1CCCCN1 (stereo not drawn),-75% (active)
8,CCN(CC)CCC(CNc1ccnc2cc(Cl)ccc12)c1ccccc1 (stereo not drawn),62.3%
9,CCCCCCCCCCCCNC(=O)[C@H]1CSC(c2cc3ccccc3s2)N1 (stereo partly drawn),3.61% (active)
10,CCCCCCN1CSC(=S)N(CCCCCC)C1,94.2%
11,CC1(c2ccc(Cl)cc2)OC(=O)CC(=O)O1,105%
12,O=C(NS(=O)(=O)c1ccc2ccccc2c1)n1cc(-c2ccncc2)c(-c2ccc(Cl)c(O)c2)n1,95.2%
13,CN(C)CCOC(=O)Nc1ccccc1Cl,109%
14,Cc1c(C(=O)/C=C/c2csc3ccccc23)[n+](=O)c2ccccc2n1[O-],26.3%
15,CN(C)CCCN(c1nc(C(Cl)(Cl)Cl)ns1)c1nc(C(Cl)(Cl)Cl)ns1,35.1%
16,CC[N+](CC)=c1cc2oc3cc(N(C)C)ccc3nc-2cc1C,15.9%
17,CCN(CC)CCC(CNc1c2ccc(Cl)cc2nc2ccc(OC)cc12)c1ccccc1 (stereo not drawn),-49.7% (active)
18,CN1CCN(Cc2ccc(NC(=O)c3nc4ccc5[nH]ncc5c4c4c3CCC4)cc2C(F)(F)F)CC1,-56.2% (active)
19,COc1ccc(N=Cc2c(O)ccc3c2oc2cc(Cl)c(O)c(Cl)c23)cc1,99.2%

row,SMILES,growth
1,O=C(O)C1CCCCN1c1nc(Cl)nc(Cl)n1 (stereo not drawn),101%
2,C=CCn1c2ccccc2c2c3c(c4c5ccccc5n(CC=C)c4c21)C(=O)N(O)C3=O,54.9%
3,Nc1cccc(Cl)c1N,101%
4,O=C(NS(=O)(=O)c1ccccc1)n1cc(-c2ccncc2)c(-c2ccc(Cl)c(O)c2)n1,136%
5,Cc1csc(NC(c2ccc(Br)cc2)c2c(C)nc3ccccn23)n1 (stereo not drawn),88.1%
6,O=S(=O)(c1ccc(OCCO)cc1)c1ccc(OCCO)cc1,94.6%
7,COc1cc(-c2nn(C(=O)NS(=O)(=O)c3ccccc3)cc2-c2ccncc2)ccc1Cl,112%
8,Cc1ccc(Cc2c(C=O)nc(N)[nH]c2=O)c2ccccc12,103%
9,CCN(CC)CCCC(C)Nc1c2ccc(Cl)cc2nc2cc(OC)c(OC)cc12 (stereo not drawn),-25.2% (active)
10,CCCCCCCCCCCCNC(=O)[C@H]1CSC(c2ccsc2)N1 (stereo partly drawn),-75.9% (active)
11,CC(C)(C)NCCC(O)c1cc2c(Cl)cc(Cl)cc2c2cc(C(F)(F)F)ccc12 (stereo not drawn),-73.3% (active)
12,COc1cc2c(cc1O)CCN1C[C@@H](CC(C)C)[C@@H](O)C[C@@H]21,102%
13,Nc1ccc(C(=O)CSc2nc3ccccc3[nH]2)cc1,101%
14,CCCC(=O)Oc1ccc(/C(=C(\C)c2ccccc2)c2ccc(OCCN(CC)CC)cc2)cc1,84.5%
15,C/C=C(\C)C(C(=O)NC1CCCCC1)N(C(=O)C1CCc2cc(F)ccc2O1)c1ccc(Cl)cc1 (stereo not drawn),103%
16,Cn1ccc(=O)c(S(N)(=O)=O)c1,105%
17,O=c1[nH]c(NCc2ccccc2)nc2nc(Nc3ccc(NC(=S)Nc4ccccc4)cc3)nc(-c3ccc(O)cc3O)c12,95.6%
18,COc1ccc(-n2c(-c3ccccc3)c(-c3ccccc3)c3c(SCC(=O)N/N=C/c4ccc(Cl)cc4)ncnc32)cc1,99%
19,COc1ccc(S(=O)(=O)NCCCNc2nccc(-c3c(-c4cccc([N+](=O)[O-])c4)nc4sccn34)n2)cc1,91.4%
